The values below come from PubChem BioAssay AID1494157 (National Center for Advancing Translational Sciences (NCATS), 2020).

The structures appear in SMILES notation. Records with an inconclusive call do not appear. Calls of active or inactive are those of the source. Calls follow the shape of the full dose curve.

The assay is described as follows: Confirmatory qHTS for inhibitors of MERS-S pseudo-typed particle cell entry. The note with it: MERS-S pseudotyped particle entry, luciferase reporter; series mostly up to 57.1 µM. In general terms: Quantitative high-throughput screening tests each substance at several concentrations.
For `CC(C)(C)C(=O)OCOP(=O)(COCCn1cnc2c(N)ncnc21)OCOC(=O)C(C)(C)C`, the Potency is 0.0304 µM (active).
Same read-out and setting: under `Cc1c(N)nc(C(CC(N)=O)NCC(N)C(N)=O)nc1C(=O)NC(C(=O)NC(C)C(O)C(C)C(=O)NC(C(=O)NCCc1nc(-c2nc(C(=O)NCCCN[C@@H](C)c3ccccc3)cs2)cs1)C(C)O)C(O[C@@H]1O[C@@H](CO)[C@@H](O)[C@H](O)[C@@H]1O[C@H]1O[C@H](CO)[C@@H](O)[C@H](OC(N)=O)[C@@H]1O)c1cnc[nH]1` (stereo not given in full) stands “inactive”; under `CC(C)C[C@H](NC(=O)[C@H](CCc1ccccc1)NC(=O)CN1CCOCC1)C(=O)N[C@@H](Cc1ccccc1)C(=O)N[C@@H](CC(C)C)C(=O)[C@@]1(C)CO1`, 0.192 µM (active); under `O=C1c2c(O)ccc(O)c2C(=O)c2c(NCCNCCO)ccc(NCCNCCO)c21`, 0.961 µM (active).
On the same count and under the same terms, under `CN(C)[C@@H](CCOc1cccc2ccccc12)c1ccccc1` stands 12.1 µM (active); under `CN(C)CCC=C1c2ccccc2C(C)(C)c2ccccc21`, 15.2 µM (active).
Consider `CCOc1cc2ncc(C#N)c(Nc3ccc(OCc4ccccn4)c(Cl)c3)c2cc1NC(=O)/C=C/CN(C)C`, for which the activity change, negative = inhibition was -18.9% [at 11.2 µM] (inactive).
For the compound `C[C@H]1[C@H](OC(=O)CCC(=O)O)O[C@@H]2O[C@@]3(C)CC[C@H]4[C@H](C)CC[C@@H]1[C@@]24OO3`, the Potency is 0.857 µM (active).
Still for that read-out and setting: under `Cc1ccc(NC(=O)c2ccc(CN3CCN(C)CC3)cc2)cc1Nc1nccc(-c2cccnc2)n1` stands 13.6 µM (active).
Same read-out and setting: under `CN1CCC[C@@H]1CCO[C@](C)(c1ccccc1)c1ccc(Cl)cc1` stands 7.64 µM (active).
For `CN1CC[C@H](CN2c3ccccc3Sc3ccccc32)C1`, the Potency is 15.2 µM (active).
Same read-out and setting: to `NCCNc1ccc(NCCN)c2c1C(=O)c1ccncc1C2=O` belongs 19.2 µM (active); to `CC(C)OC(=O)[C@H](C)N[P@](=O)(CO[C@H](C)Cn1cnc2c(N)ncnc21)Oc1ccccc1`, 0.0152 µM (active); to `CC(=O)Oc1ccccc1C(=O)Nc1ncc([N+](=O)[O-])s1`, 10.8 µM (active).
On the same count and under the same terms, under `CCN(CC)Cc1cc(Nc2ccnc3cc(Cl)ccc23)ccc1O` stands 9.61 µM (active).
